Data: PubChem BioAssay AID1463 (National Center for Advancing Translational Sciences (NCATS), 2008)
Where “and” joins values, the source holds several entries; their conditions need not be identical. Equal entries are not always repeated. Among all 280,000 compounds or so, about 2,600 (0.93%) were called active. Inconclusive results (about 8%) are left out. Only a selection was taken, and actives are over-represented in it overall. A number with no mark means an inactive call. Calls come from the whole dose curve; as a rule, active = well fitted curve in the direction sought with a large enough effect; inconclusive = small, poorly fitted or top-dose-only effect; inactive = flat fitted curve, though single readings scatter.

Assay: Counterscreen qHTS for Inhibitors of Tau Fibril Formation, Fluorescence Polarization; note: nearly all actives have a fitted effect of over 55% in size
Conditions: tau K18 P301L (four-repeat tau fragment) Alexa594 fluorescence, heparin fibrillization; series mostly up to 57.7 µM; activity change, negative = decrease: at the top concentration
Source text: NIH Molecular Libraries Probe Production Network [MLPCN]
NIH Chemical Genomics Center [NCGC]
Assay Provider: Carlo Ballatore, University of Pennsylvania
The microtubule-associated protein tau is an abundant protein in the axons of neurons that stabilizes microtubules. With its ability to modulate microtubule dynamics, tau contributes directly or indirectly, to key structural and regulatory cellular functions. Particularly important is the influence tau exerts on axonal transport, which allows signaling molecules, trophic factors and other essential cellular constituents to travel along the axons. Under pathological conditions, tau becomes sequestered into insoluble aggregates called neurofibrillary tangles. This phenomenon is believed to have pathological consequences by promoting axonal transport deficits that ultimately lead to synaptic dysfunction and neuronal loss. To identify inhibitors of tau aggregation, a heparin-induced tau fibril formation assay was used that employed a recombinantly expressed fragment of tau, K18 (Q242-E372), bearing a P301L mutation (Gustke et al. 1994; Hong et al. 1998). […] Total fluorescence (555 nm excitation and 632 nm emission) was measured to identify fluorescent or absorbent compounds at this wavelength. Such compounds may be artifacts that interfere with the Alexa 594 Tau fluorescence polarization assay.
Gustke, N., B. Trinczek, et al. (1994). "Domains of tau protein and interactions with microtubules." Biochemistry 33(32): 9511-22.
Hong, M., V. Zhukareva, et al. (1998).
Li, W. and V. M. Lee (2006). "Characterization of two VQIXXK motifs for tau fibrillization in vitro." Biochemistry 45(51): 15692-701.
von Bergen, M., S. Barghorn, et al. (2001). "Mutations of tau protein in frontotemporal dementia promote aggregation of paired helical filaments by enhancing local beta-structure." J Biol Chem 276(51): 48165-74.
NCGC Assay Protocol Summary:
For screening, 2 uL/well human K18 P301L (15 uM unlabeled and 0.24 uM Alexa 594-labeled tau final concentrations) in reagent buffer (100 mM sodium acetate pH 7) was dispensed into black solid 1536-well plates (Grenier) using a solenoid-based dispenser. Following transfer of 23 nL compound or DMSO vehicle by a pin tool, 2 uL/well heparin (20 uM final concentration) in reagent buffer was added and the plate centrifuged 15 s at 1000 RPM. Plates were incubated 6 hr at 37 C and then 1 uL/well ThT (30 uM final concentration) was added. After a 1 hr ambient incubation, the plates were read by an Envision (Perkin Elmer) to monitor Alexa 594 FP (555 nm excitation and 632 nm emission).
Keywords: NIH Roadmap, MLPCN, MLI, MLSMR, NCGC, qHTS, tau, tauopathies, Alzheimer's disease, fibril, neurodegeneration, aggregation
% is set by controls: 0 for no effect and ±100 for the full control effect; potency is the fitted concentration of half-maximal effect; tags give direction and shape of the fitted curve or compound fluorescence and quenching.

Going from `O=C(CSc1nc(C2CC2)nc2ccccc12)Nc1ccc2c(c1)OCCO2` to `O=C(CN1CCN(CC(=O)Nc2ccc3c(c2)OCO3)CC1)Nc1ccc(F)cc1`, the “activity change, negative = decrease” value rises from -17% to -2.95%.

Going from `O=C(Nc1cc(Cl)cc(Cl)c1)c1ccc2c(c1)N(Cc1cccc(Cl)c1)C(=O)c1ccccc1S2=O` (stereo not given) to `O=C(CC1N=C2c3ccccc3N=C(SCc3cccc(Cl)c3)N2C1=O)NCc1ccc2c(c1)OCO2` (stereo not given), the “activity change, negative = decrease” value falls from -14.3% to -27.4%.

Compared with `CCc1ccc(CN(Cc2ccco2)C(=O)c2ccccc2Cl)cc1`, `O=C(COc1ccccc1)NCc1ccc2c(c1)CCN2C(=O)c1ccc(F)cc1` is lower in “activity change, negative = decrease” value: -6.34% for the first, -9.29% for the second.

Compared with `COc1cccc(Nc2nnc(SCC(=O)N3CC(C)OC(C)C3)s2)c1` (stereo not given), `CCOC(=O)C1CCN(C(=O)Nc2cccc(OC)c2)CC1` is higher in “activity change, negative = decrease” value: -7.2% for the first, -1.62% for the second.

Going from `Cc1oc(-c2ccccc2)nc1Cn1c(SCc2cccc(C(F)(F)F)c2)nc2cccnc21` to `Cc1cc2c(cc3c(SCc4nc(-c5ccccc5)oc4C)nnc(C)n32)o1`, the “activity change, negative = decrease” value rises from -22.8% to -15.1%.

Compared with `COc1cccc(N2CCN(C(=O)CCCCCn3c(=O)[nH]c4ccccc4c3=O)CC2)c1`, `Cc1cccc(OCCSc2nc3ccccc3n2CC(=O)N2CCCCC2)c1C` is higher in “activity change, negative = decrease” value: -25.4% for the first, -7.58% for the second.

Going from `CN(c1ccccc1)c1nc(N)c([N+](=O)[O-])c(NCc2ccco2)n1` to `COc1ccc(Nc2nc(Cl)nc(NCc3ccco3)n2)cc1`, the “activity change, negative = decrease” value rises from -11.3% to -5.38%.

First: CCOC(=O)c1c(C)oc2nc(C)nc(N3CCN(c4ccc(OC)cc4)CC3)c12
Second: CCOC(=O)Cn1c(=O)n(C2CCCCC2)c2nc(-c3cccc(OC)c3)nc(C(N)=O)c21
The “activity change, negative = decrease” value of the first is lower: -24.7% for the first, -8.8% for the second.

Going from `COc1ccc(OC)c(NC(=O)CN2CCCN(Cc3cc(C)ccc3C)S2(=O)=O)c1` to `CCn1c(C)c(C)c2cc(C(=O)NCCc3cc(OC)ccc3OC)ccc21`, the “activity change, negative = decrease” value falls from -18.6% to -21.3%.

Going from `COc1ccc(CNC(=O)CCCn2nc(C)c([N+](=O)[O-])c2C)cc1` to `CCc1ccc(NC(=O)Cn2nc(C)c([N+](=O)[O-])c2C)cc1`, the “activity change, negative = decrease” value rises from -4.84% to -4.39%.

First: COc1ccc(C)cc1-n1c(-c2ccc(C)cc2)cc2c1CC(C)(C)CC2=O
Second: CCN1/C(=C/c2ccc3ccc(C)cc3[n+]2CC)Sc2ccccc21
The “activity change, negative = decrease” value of the first is higher: -12.5% for the first, -15.8% for the second.

First: CC(=O)NCCc1nc2cc(NC(=O)c3ccccc3)ccc2n1C
Second: CCC(=O)Nc1ccc2c(c1)nc(CCN1CCN(C)CC1)n2C
The “activity change, negative = decrease” value of the first is lower: -1.64% for the first, 6.79% for the second.

Compared with `O=C(CCN1C(=O)c2ccccc2C1=O)Nc1ccncc1`, `Cc1ccc(OC(=O)CCC(=O)Nc2ccc(Br)cc2)cc1` is lower in “activity change, negative = decrease” value: 8.74% for the first, 5.66% for the second.

Compared with `CC1CCN(CCC(=O)Nc2ccccc2)CC1`, `CCOc1cccc(NC(=O)CC#N)c1` is higher in “activity change, negative = decrease” value: -2.65% for the first, -0.295% for the second.

Compared with `CCNC(=O)N1c2ccccc2Sc2ccccc21`, `Cc1cccc(NC(=O)CSc2ncc(-c3ccccc3)[nH]2)c1C` is lower in “activity change, negative = decrease” value: 0.177% for the first, -24.1% for the second.

Compared with `CCOC(=O)c1c(NC(C)=O)c2c3c(sc2n1Cc1c(C)cc(C)cc1C)CCCC3`, `CCOC(=O)c1ccc(NC(=O)c2c(NCc3cccc(OC)c3)sc3c2CCC3)cc1` is lower in “activity change, negative = decrease” value: 1.76% for the first, -12.9% for the second.

Going from `Cc1ccc(/C=C(\C#N)C(=O)Nc2cc(C)ccc2C)cc1` to `Cc1ccc2nc(/C(C#N)=C/c3ccc(-c4ccc(C(=O)OC(C)C)cc4)o3)[nH]c2c1`, the “activity change, negative = decrease” value falls from -9.9% to -26.4%.

First: Fc1ccc(CN2CCc3nc(Nc4ccccc4)ncc3C2)cc1F
Second: O=C(Nc1ccc(F)cc1F)c1ccc2c(=O)n3c(nc2c1)CCCCC3
The “activity change, negative = decrease” value of the first is lower: -25.3% for the first, -19.9% for the second.

Compared with `CCCN(CCC)S(=O)(=O)c1ccc(C(=O)Nc2sc3c(c2C(=O)OC)CCN(CC)C3)cc1`, `CCN(CC)CCNC(=O)Cn1ncc2c3ccccc3n(Cc3ccccc3C)c2c1=O` is lower in “activity change, negative = decrease” value: -6.21% for the first, -13.4% for the second.

Compared with `Cc1cccc(-n2ccnc2SCC(=O)Nc2cc(C(F)(F)F)ccc2Cl)c1`, `Cc1ccc(NC(=O)Nc2cccc(C(F)(F)F)c2)nc1` is higher in “activity change, negative = decrease” value: -11.6% for the first, -3.63% for the second.

Compared with `CC1(C)CC(=O)c2ccc(O)cc2O1`, `CC(=O)OC1=C(C(C)=O)N(Cc2ccccc2)S(=O)(=O)c2ccccc21` is lower in “activity change, negative = decrease” value: 3.8% for the first, -6.98% for the second.

Compared with `CCN(C(=O)Cn1cnc2sc(C)c(S(=O)(=O)N3CCN(c4ncccn4)CC3)c2c1=O)c1ccccc1F`, `CCCn1c2ccccc2c2cnn(CC(=O)N(CC)c3cc(C)ccc3C)c(=O)c21` is lower in “activity change, negative = decrease” value: -6.1% for the first, -14.2% for the second.

Going from `COc1cc(NC(=O)c2cncc(-c3ccc(C#N)cc3)c2)cc(C(=O)Nc2cccc(C(F)(F)F)c2)c1` to `COc1ccc(NC(=O)C(=O)NCC(=O)Nc2cccc(C(F)(F)F)c2)cc1`, the “activity change, negative = decrease” value rises from -13% to 6.59%.

Going from `O=C(Nc1cccc(C(F)(F)F)c1)c1cnccn1` to `COc1ccc(NC(=O)c2sc(N)nc2-c2ccccc2)cc1`, the “activity change, negative = decrease” value falls from -1.32% to -10.4%.

In the case of `O=C(CSc1nc(-c2cccc(F)c2)[nH]c1-c1ccccc1)Nc1ccc2c(c1)OCO2`, the Potency is reported as 8.91 µM [quencher] (active).
For `COc1cccc(NC(=O)Nc2nnc(N3CCCCC3C)s2)c1` (stereo not given), the Potency was 12.6 µM [quencher] (active).
With `COc1cccc(Nc2nc(N)c([N+](=O)[O-])c(NCc3ccco3)n2)c1` the Potency was 3.16 µM [quencher] (active).
In the case of `Cc1ccc(Oc2cc(NC(=O)CCCn3nc(C)c([N+](=O)[O-])c3C)cc([N+](=O)[O-])c2)cc1`, the Potency is reported as 4.47 µM [quencher] (active).
For `Cn1c(CCN2CCCCCC2)nc2cc(NC(=O)Nc3ccccc3)ccc21`, the Potency was 15.8 µM [quencher] (active).
For `CCN1/C(=C/C(=S)Nc2ccccc2)Sc2ccccc21`, the Potency was 10 µM [quencher] (active).
For `O=C(CCN1c2ccccc2Sc2ccccc21)Nc1ccccc1`, the Potency was 11.2 µM [quencher] (active).
In the case of `CCOc1cccc(NC(=O)CSc2ncc(-c3ccc(Cl)cc3)[nH]2)c1`, the Potency is reported as 11.2 µM [quencher] (active).
In the case of `CC[C@@H]1Cc2cc(O)ccc2C2=C1c1ccc(O)cc1C[C@H]2CC`, the Potency is reported as 5.01 µM [quencher] (active) and 10 µM [quencher] (active).
For `COc1cc(OC)cc(C(=O)Nc2ccc3nc(Nc4cccc(C(F)(F)F)c4)cc(C)c3c2)c1`, the Potency was 3.98 µM [quencher] (active).
For `Cc1cc(Nc2cccc(C(F)(F)F)c2)nc2ccc(NC(=O)c3ccc(=O)[nH]c3)cc12`, the Potency was 3.55 µM [quencher] (active).
In the case of `COC(=O)CCc1sc(Nc2ccc(Br)cc2)nc1-c1ccc(OC)cc1`, the Potency is reported as 8.91 µM [quencher] (active).
